High-throughput results (PubChem BioAssay)
Rows were chosen to be rich in hits. Some 3.3% of all compounds tested hit in one or more screens of this group.
MITF TRPM1 HTS: activators of MITF-driven TRPM1 promoter reporter, primary screen, cell-based, SK-MEL-5, luciferase, single point | SK-MEL-5 TRPM1-promoter luciferase, 24 h; % of positive control, neutral wells = 0 | activation, % at 12.5 µM | 300,000 tested, 0.75% active;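 active means mean activation of at least 80% with every replicate also reaching 80%; inconclusive means mean reaches 80% but some replicate falls short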
C2C12 statin: suppressors of statin myotoxicity in C2C12 myotubes, primary screen, cell-based, single point, plate reader. C2C12 myotubes + simvastatin, ATP luminescence, 48 h; scaled: DMSO 0, geranylgeraniol control 100. rescue of ATP level, % at 7.49 µM. 330,000 tested, 0.78% active. AID 602340, 2012;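 active means mean ATP rescue above about 67%, or every replicate alone reaching that limit, limit read from the data, passing the limit was not always enough; inconclusive means no clear call, values can overlap the other calls; inactive means mean under the limit and some replicate under it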;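 further: myotubes were challenged with 10 µM simvastatin during compound exposure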
GAA850 FXN act: FXN promoter activators, primary screen, cell-based, luciferase luminescence, HEK293 lucGAA850; 360,000 tested, 0.56% active; AID 540364, 2011; activation, % at 6 µM; HEK293 lucGAA850 FXN promoter luciferase reporter, 24 h; percent of 10 µM SAHA response;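 active means activation above the average of all compounds screened plus 3 SD, cutoff fixed separately per campaign, cut at about 7.5% in these data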
esBAF inh: Bmi1 luciferase reporter increase in mESCs, primary screen, esBAF inhibitor project, mouse ES cells, Bmi1 luciferase knock-in, single point. 24 h; 100% = twice the neutral-well signal. reporter increase, % at 12.5 µM. 350,000 tested, 2% active. AID 602393, 2012; in the data active means activation above about 40%; inconclusive means no clear call, values can overlap the other calls;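 further: a rise in the Bmi1 reporter signal indicates esBAF inhibition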
Wnt act: Wnt/beta-catenin pathway activators, primary screen, cell-based, plate reader, single point | Wnt/beta-catenin reporter cell assay, activator | activation, % at 9.35 µM | 300,000 tested, 1.2% active | AID 743398, 2014; in the data active means activation above about 30%, passing the limit was not always enough; inconclusive means no clear call, values can overlap the other calls
Of the large screens only hits and unclear results are named; the others gave an inactive call.

N#C/C(=C/c1cccs1)c1ccccn1	MITF TRPM1 HTS inconclusive, Wnt act 44 (no result: C2C12 statin, esBAF inh)
O=C(Nc1ccc(Cl)cc1)Nc1ccc(Cl)c(Cl)c1	none (no result: MITF TRPM1 HTS, C2C12 statin, GAA850 FXN act, esBAF inh)
COc1cccc(/C=C2/NC(=O)N(CC(=O)Nc3ccc(C)cc3)C2=O)c1OCc1cccc(C(=O)O)c1	none
c1ccc2cc(OCc3nc4ccccc4[nH]3)ccc2c1	esBAF inh 50.9 (no result: Wnt act)
CCOC(=O)C1=C(C)N(C[C@@H]2CC[C@@H](Cc3ccc4cc(OC)ccc4c3)O2)C(=O)NC1c1ccc(OC)cc1 (stereo not given in full)	none
Cc1cc(Nc2ccc(F)c(F)c2)nc(-c2ccccc2O)n1	none
CCCN1[C@@H]2c3ccc(-c4ccccc4OC)c(=O)n3C[C@@H]2[C@@H](CO)[C@@H]1C(=O)N(C)C	none (no result: MITF TRPM1 HTS, GAA850 FXN act, Wnt act)
O=C1C2C3C=CC(O3)C2C(=O)N1N=Cc1cccc2ccccc12 (stereo not given)	esBAF inh 46
COc1ccc(NC(=O)N(C)C[C@@H]2Oc3ccc(NC(=O)Nc4c(C)noc4C)cc3CC(=O)N([C@@H](C)CO)C[C@@H]2C)cc1	none (no result: MITF TRPM1 HTS, GAA850 FXN act, Wnt act)
COc1ccc(-c2noc(-c3cccs3)n2)cc1OC	esBAF inh 53, Wnt act 60 (no result: MITF TRPM1 HTS)
O=C(Nc1ccccc1)c1ccc2ccccc2n1	none
CCC(=O)N1[C@H](CO)[C@@H](c2ccc(C3=CCCCC3)cc2)[C@@H]1CN(C)C(C)=O	none (no result: MITF TRPM1 HTS, GAA850 FXN act, Wnt act)
FC(F)(F)c1cc(-c2ccccc2)nc(N2CCCCCC2)n1	none (no result: MITF TRPM1 HTS)
C/C(=N\O)c1ccc(N2C(=O)C3CC=C(Cl)CC3C2=O)cc1 (stereo not given)	MITF TRPM1 HTS inconclusive, esBAF inh 73, Wnt act 59
COc1ccc(S(=O)(=O)N(C)C[C@@H]2Oc3ccc(NS(=O)(=O)c4c(C)noc4C)cc3C(=O)N([C@@H](C)CO)C[C@@H]2C)cc1	none (no result: MITF TRPM1 HTS, GAA850 FXN act, Wnt act)
Cc1cccc(OCCn2c(=O)n(C)c3ccccc32)c1	esBAF inh 78, Wnt act inconclusive
COCCN1CCN(C(=O)c2cc(COc3cc(C)ccc3C)on2)CC1	esBAF inh 73
CCOc1ccc(NC(=O)c2nsc(Cl)c2Cl)cc1	Wnt act 54
COc1ccc(C2CC(=O)C(C=NCCN3CCOCC3)=C(O)C2)cc1 (stereo not given)	C2C12 statin 126 (no result: Wnt act)
Cc1ccc(/C(N)=N/OC(=O)c2cccs2)cc1	Wnt act 53.9
COCC(=O)Nc1ccc2c(c1)[C@H]1C[C@@H](CC(=O)NCc3ccccn3)O[C@H](CO)[C@H]1O2	none (no result: MITF TRPM1 HTS, GAA850 FXN act, Wnt act)
COc1ccc(C(=O)CSc2ccccc2C(=O)O)cc1	Wnt act 44 (no result: C2C12 statin, esBAF inh)
C[C@H]1CCCCO[C@H](CN(C)S(C)(=O)=O)[C@@H](C)CN([C@@H](C)CO)C(=O)c2cc(NC(=O)c3ccccc3)ccc2O1	none (no result: MITF TRPM1 HTS, GAA850 FXN act, Wnt act)
COCC(=O)N(C)C[C@H]1Oc2cc(-c3ccc(C#N)cc3)ccc2S(=O)(=O)N([C@@H](C)CO)C[C@H]1C	none (no result: MITF TRPM1 HTS, GAA850 FXN act, Wnt act)
O=C(Nc1ccc2ncccc2c1)c1cccc(Br)c1	esBAF inh inconclusive, Wnt act 33.5
Cc1nn(C(=O)c2cccnc2)c(C)c1Sc1ccc(Br)cc1	C2C12 statin 74.9 (no result: Wnt act)
CC(=O)Nc1ccc(-c2csc(Nc3ccccn3)n2)cc1	none
COc1ccc(C/C(C)=N/NC(=S)Nc2ccc(Cl)cc2)cc1	none
CCOC(=O)c1ccc(NC(=O)CC2SCCNC2=O)cc1 (stereo not given)	Wnt act 40.5 (no result: MITF TRPM1 HTS)
CCCNC(=O)N1C[C@H](O)COC[C@H]2O[C@H](CC(=O)N[C@H]3CCN(Cc4ccccc4)C3)CC[C@@H]21	none (no result: MITF TRPM1 HTS, GAA850 FXN act, Wnt act)
O=C(NCC[C@@H]1CC[C@@H](NS(=O)(=O)Cc2ccccc2)[C@H](CO)O1)C1CCC1	none (no result: MITF TRPM1 HTS, GAA850 FXN act, Wnt act)
CCc1nnc(NC(=O)CSc2nc3c(cc2C#N)CCC3)s1	Wnt act 70
COc1ccc(/C(N)=N/OC(=O)c2cccs2)cc1OC	MITF TRPM1 HTS 84.4 (no result: C2C12 statin, esBAF inh)
O=C(C[C@@H]1CC[C@@H]2[C@H](COC[C@@H](O)CN2Cc2ccc(Oc3ccccc3)cc2)O1)Nc1nccs1	none (no result: MITF TRPM1 HTS, GAA850 FXN act, Wnt act)
C[C@H]1CN([C@@H](C)CO)C(=O)c2cc(-c3cccc(C#N)c3)cnc2O[C@H]1CN(C)Cc1ccncc1	none (no result: MITF TRPM1 HTS, GAA850 FXN act, Wnt act)
COc1ccc(OCc2cc(C(=O)NC(C)c3cnn(C)c3)no2)c(Cl)c1 (stereo not given)	MITF TRPM1 HTS 81, esBAF inh 54
CCOc1ccc(C2C=C(c3ccc(C)cc3)Nc3nnnn32)cc1 (stereo not given)	none (no result: MITF TRPM1 HTS, C2C12 statin, esBAF inh, Wnt act)
COc1ccc(-c2csc3ncnc(N4CCN(S(=O)(=O)c5cccc(C(F)(F)F)c5)CC4)c23)cc1	none (no result: C2C12 statin, esBAF inh)
CC(C)CC#Cc1cnc2c(c1)C(=O)N([C@H](C)CO)C[C@@H](C)[C@@H](CN(C)C(=O)Cc1ccncc1)O2	none (no result: MITF TRPM1 HTS, GAA850 FXN act, Wnt act)
CCOC(=O)C1=C(C)Nc2ccccc2N=C1NC(=O)c1cccc(S(=O)(=O)N(C)C)c1	C2C12 statin 111.5
CCC(=O)Nc1ccc(OCc2nc3ccccc3s2)cc1	Wnt act 41.2 (no result: C2C12 statin, esBAF inh)
CC1(Cc2ccc3c(c2)OCO3)C(=O)Nc2c(Cl)ccc(Cl)c21 (stereo not given)	C2C12 statin 88 (no result: MITF TRPM1 HTS)
C[C@H](CO)N1C[C@H](C)[C@@H](CN(C)S(=O)(=O)c2ccccc2)Oc2ncc(Br)cc2C1=O	none (no result: MITF TRPM1 HTS, GAA850 FXN act, Wnt act)
COc1ccc(-c2csc(-n3cccn3)n2)cc1	MITF TRPM1 HTS inconclusive, esBAF inh 67.9, Wnt act 32.9
O=c1c2ccccc2nc(SCc2ccc(F)cc2Cl)n1CCCN1CCOCC1	none
O=C1c2cccc3c([N+](=O)[O-])ccc(c23)C(=O)N1c1ccc(Cl)cn1	C2C12 statin 129 (no result: Wnt act)
NC(=O)c1ccccc1OCc1cccc2ccccc12	none
COc1ccc(-c2csc3ncnc(N4CCN(S(=O)(=O)c5cccc(Br)c5)CC4)c23)cc1	C2C12 statin 77
COC(=O)C(Cc1ccc(OC(=O)c2ccccc2Cl)cc1)N1Cc2ccccc2C1=O (stereo not given)	esBAF inh 44.4 (no result: Wnt act)
c1ccc(-c2cc(-c3ccccc3)on2)cc1	Wnt act 42 (no result: C2C12 statin, esBAF inh)
Cn1c(C(=O)NCC2CCCO2)cc2oc3ccccc3c21 (stereo not given)	esBAF inh 76.3 (no result: Wnt act)
